Assay results as given in PubChem BioAssay AID1619 (SRMLSC, 2009).
Hit rate of the full screen: of about 220,000 compounds, about 830 (0.38%) were called active.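 The calls were made as follows: active = compound inhibiting the enzyme by more than half at any dose during confirmatory dose-response retesting; inconclusive = strong single-dose inhibitors picked by rank but not retested; inactive = the rest.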 Not all results are given here. Potency and affinity values are given separately.

Target: Leucine aminopeptidase (Plasmodium falciparum (isolate 3D7)) (UniProt Q8IL11)
Sequence (Q8IL11 whole entry, looked up): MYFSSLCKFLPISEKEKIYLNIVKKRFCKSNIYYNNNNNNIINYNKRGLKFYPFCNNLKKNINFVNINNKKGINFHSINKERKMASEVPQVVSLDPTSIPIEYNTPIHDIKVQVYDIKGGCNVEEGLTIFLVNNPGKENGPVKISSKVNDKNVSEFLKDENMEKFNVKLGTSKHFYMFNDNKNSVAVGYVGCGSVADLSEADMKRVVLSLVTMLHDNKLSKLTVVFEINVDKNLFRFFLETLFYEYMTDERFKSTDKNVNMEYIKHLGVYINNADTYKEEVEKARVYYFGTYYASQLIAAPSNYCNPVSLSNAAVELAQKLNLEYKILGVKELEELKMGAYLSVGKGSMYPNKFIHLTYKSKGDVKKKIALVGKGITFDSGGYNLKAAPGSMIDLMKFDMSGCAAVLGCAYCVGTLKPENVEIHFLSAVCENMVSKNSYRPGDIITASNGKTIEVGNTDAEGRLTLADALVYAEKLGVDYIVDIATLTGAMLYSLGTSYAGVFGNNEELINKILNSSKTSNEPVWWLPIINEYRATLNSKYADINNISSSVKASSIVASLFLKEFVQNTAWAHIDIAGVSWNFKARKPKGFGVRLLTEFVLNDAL
Assay: P. falciparum M17LAP inhibitors, primary screen, biochemical, fluorogenic H-Leu-NHMec substrate, 1536-well (AID 1619);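 also: plate controls were full reaction with DMSO carrier for no effect and no enzyme background for full effect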
Conditions: recombinant M17LAP, H-Leu-NHMec fluorogenic kinetic assay; at 30 µM; hits give high values

inhibition, inactive:
CC(=O)c1cc(CN2CCN(CC=C(C)C)C(CCO)C2)cs1 (stereo not given) -1.16%, CC1(C)CC(C#N)(N2CCOCC2)CCO1 (stereo not given) -15.2%, COc1cccc2c(SCC(=O)N/N=C/c3ccccc3)cc(C)nc12 2.63%, COc1cccc2c(SCC(=O)N/N=C/c3ccc(O)cc3O)cc(C)nc12 16.9%, Cc1ccc2nc(C(O)C(O)c3nc4ccc(C)cc4[nH]3)[nH]c2c1 (stereo not given) 12.8%, COc1ccc(/C=N/NC(=O)c2[nH]c(C)c(C(=O)N/N=C/c3ccc(OC)cc3)c2C)cc1 -5.84%, Cc1[nH]c(C(=O)N/N=C/c2ccc(N(C)C)cc2)c(C)c1C(=O)N/N=C/c1ccc(N(C)C)cc1 -3.97%, O=C(N/N=C/c1cccs1)c1c[nH]c2ccccc12 19.5%, O=C(COc1ccc(C(=O)c2ccccc2)cc1)NCC(=O)Nc1ccccc1Br 0.07%, O=C1/C(=C/c2cccnc2)CCC/C1=C\c1cccnc1 12.8%, N#Cc1cc(-c2ccccc2)nn1-c1ccccc1 -15.3%, Cn1c(-c2ccccc2)n[nH]c1=S -6.39%, O=C(CN1C(=O)CSC1=O)Nc1ccc2c(c1)OCCO2 53.7%, CCOc1ccccc1C(=O)Nc1nncs1 -3.85%, Cc1nnc(NC(=O)c2ccccc2Br)s1 -1.4%, O=C(Nc1ccccc1C(=O)Nc1nncs1)c1ccccc1 11.8%, O=C(Nc1nncs1)c1cccnc1Cl 26.3%, CCCCc1nc2sc3c(c2c(=O)[nH]1)CCC3 -6.58%, COc1ccccc1C1SCCN1S(C)(=O)=O (stereo not given) -6.23%, COc1cccc(OCC(=O)O/N=C(\N)c2ccc(OC)c(OC)c2)c1 -15%, COc1ccc2oc(C)c(C(N)=O)c2c1 2.03%, CCOC(=O)CCC(=O)c1c(C)oc2ccc(OC)cc12 9.88%, O=C1NC[C@H](Cc2ccc(O)cc2)N(CCc2cccc3ccccc23)C1=O -2.35%, COc1ccc(NC(=O)CN2C(=O)CSC(C)C2=O)c(OC)c1 (stereo not given) 37.7%, O=C(CN1C(=O)C2CC=CCC2C1=O)Nc1ccc(S(=O)(=O)Nc2ncccn2)cc1 (stereo not given) 1.4%, CCOc1ccc(NC(=O)C2CCC(N3C(=O)C4CC=CCC4C3=O)CC2)cc1 (stereo not given) 48%, CCOC(=O)c1ccc(NC(=O)CN2C(=O)CSC2=O)cc1 19%, COc1ccc(NC(=O)CN2C(=O)CSC2=O)cc1 30.1%, CCOc1ccc(N2C(=O)C3CCCN3C2=O)cc1 (stereo not given) -1.37%, CCOc1ccc(NC(=O)CN2C(=O)NC(CCSC)C2=O)cc1 (stereo not given) 27.7%, CCOC(=O)c1ccc(NC(=O)CN2C(=O)CCC2=O)cc1 -7.84%, Cc1cccc(OCCSc2nncn2C)c1 -2.41%, O=C1c2ccccc2C(=O)N1CSc1nnc(Nc2ccccc2F)s1 4.65%, CN(C)c1oc(-c2ccccc2Cl)nc1S(=O)(=O)c1ccccc1 0.69%, Cc1cccc(C)c1NC(=S)N/N=C/c1ccccc1C(=O)O 7.19%, COc1cc(/C=C/C(=O)OCC(=O)Nc2ccccc2Cl)cc(OC)c1OC 7.2%, Cc1ccccc1C(=O)NC(CC(C)C)C(=O)OCC(=O)c1c(N)n(C)c(=O)n(C)c1=O (stereo not given) -1.49%, CC(C)(C)NC(=O)C(c1ccc(O)cc1)N(C(=O)CCC(=O)Nc1nccs1)c1ccc(F)cc1 (stereo not given) 13.2%, O=C(CCCOc1ccccc1)Nc1ccccc1C(F)(F)F -17.7%, O=C1CC(c2ccccc2)=NN1c1nc(-c2ccccc2)cs1 -0.33%, CCOC(=O)c1ccc(NC(=O)CN2C(=O)CSC(C)C2=O)cc1 (stereo not given) 37%, CCC1SC(CC)C(=O)N(CC(=O)NCc2ccc(F)cc2)C1=O (stereo not given) 7.04%, CCOc1ccc(NC(=O)CN2C(=O)CSC2=O)cc1 54.4%, CC1SC(C)C(=O)N(CC(=O)Nc2ccc3c(c2)OCO3)C1=O (stereo not given) 35.2%, CC1SCC(=O)N(CC(=O)Nc2ccc3c(c2)OCCO3)C1=O (stereo not given) 2.2%, CCOc1ccc(NC(=O)CN2C(=O)C(C)SC(C)C2=O)cc1 (stereo not given) 5.98%, O=C(CN1C(=O)CSCC1=O)NCc1ccc(F)cc1 18.6%, COc1ccc(NC(=O)CN2C(=O)C(C)SC(C)C2=O)c(OC)c1 (stereo not given) 26.5%, CCOC(=O)C1(CCSC)NC(c2ccco2)C2C(=O)N(C)C(=O)C21 (stereo not given) -0.76%, CC(=O)c1sc(N2CCOCC2)nc1-c1ccccc1 9.61%, OCCC1CN(Cc2nc(-c3ccccc3)cs2)CCN1C1CCCC1 (stereo not given) 7.26%, Cc1c(-c2ccccc2)oc2c(C(=O)OCC(=O)Nc3cccc(F)c3)cccc2c1=O 2.04%, CCOC(=O)c1ccc(NC(=O)c2cccc(C)c2[N+](=O)[O-])cc1 0.85%, CCCCN(CC)S(=O)(=O)c1ccc(C(=O)N(CCCN(C)C)c2nc3cc(C)cc(C)c3s2)cc1 -3.97%, CC(=O)Nc1cccc(C(=O)OCc2ccc([N+](=O)[O-])cc2)c1 1.17%, Cc1cccc(Nc2nnc(C)c(=O)n2N)c1 8.38%, O=c1[nH]c2ccc(S(=O)(=O)N3CCCCC3)cc2[nH]c1=O 38.3%, O=c1[nH]c2ccc(S(=O)(=O)N3CCN(c4ccccc4)CC3)cc2[nH]c1=O 40.2%, COC(=O)NCc1ccc2c(c1)OCO2 2.83%, COCC(=O)NCc1ccc2c(c1)OCO2 -6.02%, COc1ccc(OCCCC(=O)Nc2cccc(SC)c2)cc1 1.34%, Nc1c(C(=O)C2CC2)sc2nc(-c3ccccc3)cc(C(F)(F)F)c12 -0.94%, O=c1cc(O)c2sc3nc(-c4ccccc4)cc(C(F)(F)F)c3c2[nH]1 -7%, Cc1cc(C)cc(N(C(=O)c2sc(C)nc2C)C(C(=O)NC(C)(C)C)c2ccncc2)c1 (stereo not given) 0.85%, FCCCOc1ccc(/C=N/OCc2ccc(Cl)cc2Cl)cc1 11.5%
